PI4K2A inh – blocks human PI4K2A kinase activity. 0.13% of 420,000 active. AID 1346378. purified PI4K2A, ADP-Glo luminescence, 1 h; stronger effect = lower value. activity change, negative = inhibition, % at 76.9 µM. Q9BTU6; in the data active means activity change below about -50%; inconclusive means mostly about -30% to -49%;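 further: -100% = wells without enzyme as full effect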
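Compounds are screened against recombinant PI4K2A using PI as substrate and ATP, the latter dispensed at 300 microM. Reactions run one hour at ambient temperature before ADP-Glo detection; full inhibition defined by wells lacking enzyme.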
Tb PGK inh – T. brucei PGK inhibition | P07378 | PGK/GAPDH coupled, Kinase-Glo luminescence, 60 min | Potency, µM (highest dose often 57.5 µM), for the others: top-dose activity change, negative = inhibition, most hits filed as inhibitors | 0.043% of 380,000 active; further: potency means the concentration at half of the fitted maximal effect; on the % scale 0 is the no-effect control and ±100 the full control effect; nearly all actives have a fitted effect of over 60% in size
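Luminescent ATP detection (Kinase-Glo Plus) follows a 60-minute room-temperature incubation, with wells lacking PGK as controls. Buffer: 100 mM TEA (pH 7.6), 5 mM MgCl2, 0.01% Tween-20. Coupling enzyme GAPDH (100 nM final) supplies unstable 1,3-BPG in-well.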
USP2a inh – inhibitors of human ubiquitin-specific protease USP2a | O75604 | USP2 core, Ub-CHOP2 coupled fluorogenic reporter, 485/531 | Potency, µM (highest dose often 38.3 µM), without a hit: top-dose activity change, negative = inhibition, hits mostly inhibitors | 0.01% of 330,000 active;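 further: potency means the concentration at half of the fitted maximal effect; plate controls were DMSO wells for no effect and full inhibition by NEM control for full effect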
Target sequence (O75604 whole entry, looked up): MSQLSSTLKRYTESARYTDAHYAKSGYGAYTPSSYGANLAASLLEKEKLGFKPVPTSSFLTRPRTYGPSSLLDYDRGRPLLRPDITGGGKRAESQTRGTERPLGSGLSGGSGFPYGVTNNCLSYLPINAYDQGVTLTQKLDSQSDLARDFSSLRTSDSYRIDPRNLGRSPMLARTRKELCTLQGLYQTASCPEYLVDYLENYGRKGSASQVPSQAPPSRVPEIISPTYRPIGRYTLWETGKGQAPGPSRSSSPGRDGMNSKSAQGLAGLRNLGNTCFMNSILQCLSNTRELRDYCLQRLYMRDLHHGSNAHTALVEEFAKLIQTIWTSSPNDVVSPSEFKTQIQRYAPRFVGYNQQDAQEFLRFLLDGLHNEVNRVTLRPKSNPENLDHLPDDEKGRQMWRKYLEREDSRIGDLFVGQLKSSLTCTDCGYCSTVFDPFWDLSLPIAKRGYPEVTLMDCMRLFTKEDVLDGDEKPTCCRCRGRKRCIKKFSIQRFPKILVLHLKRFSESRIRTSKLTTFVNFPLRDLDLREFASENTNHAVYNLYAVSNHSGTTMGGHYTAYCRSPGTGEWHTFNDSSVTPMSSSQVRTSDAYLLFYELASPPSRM
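Deubiquitinase activity read as fluorescence (485/531 nm) after Ub-CHOP2 cleavage activates the enterokinase reporter on its substrate; USP2 core 10nM, Ub-CHOP2 and substrate 25nM each, 30min compound preincubation then 60min RT; data normalized to NEM, curves fitted.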
Pin1 inhibitor – human Pin1 inhibition; Pin1 FP peptide displacement, HiFluor488, 10 min; Potency, µM (highest dose often 115 µM), inactives show top-dose activity, negative = inhibition, actives largely listed as inhibitors; 0.009% of 390,000 active; AID 504891; active means well fitted inhibition curve with a large enough effect in the polarisation, with a control signal flat, not every such curve was filed as active; inconclusive means small, poorly fitted or top-dose-only effect, or effect the other way, or a change in a side signal; inactive means no such curve, though single readings can be large or run the other way; the % refers to the polarisation; further: potency means the concentration at half of the fitted maximal effect; on the % scale 0 is the no-effect control and ±100 the full control effect
Tb PFK inh-1 – T. brucei PFK enzyme inhibition | 0.17% of 330,000 active | T. brucei PFK, ADP-Glo luminescence | Potency, µM (series often up to 57.5 µM), for inactives: at the top dose activity, negative = inhibition, actives largely listed as inhibitors;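 further: potency means the concentration at half of the fitted maximal effect; 0% = uninhibited 1x PFK enzyme wells and -100% = no-enzyme wells; nearly all actives have a fitted effect of over 60% in size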
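Compounds were pin-transferred as a titration series up to 57 uM into substrate buffer (0.5 mM F6P, 0.1 mM ATP, pH 8.0), then 1.25 nM PFK was added and reactions ran 45 min before ADP-Glo detection.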
Tb PFK KinaseGlo – inhibits T. brucei PFK measured by ATP depletion. shares compounds with Tb PFK inh-1. Tb PFK enzyme, ATP depletion, Kinase-Glo Plus luminescence. Potency, µM (doses to about 57.5 µM), without a hit: at the top dose inhibition. 47% of 1,100 active; calls by dose curve; further: potency means the concentration at half of the fitted maximal effect; nearly all actives have a fitted effect of over 60% in size
Tb PFK inh-2 – validation of T. brucei phosphofructokinase inhibitors. 41% of 1,100 active. Potency, µM (series often up to 57.5 µM), inactives show at the top dose activity change, negative = inhibition, most hits filed as inhibitors. shares compounds with Tb PFK inh-1. purified T. brucei PFK, ADP-Glo luminescence, 45 min. AID 504637;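 further: potency means the concentration at half of the fitted maximal effect; plate controls were full PFK enzyme control for no effect and no enzyme control for full effect; nearly all actives have a fitted effect of over 60% in size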
Starred values were filed as active, the others as inactive; i = inactive; ? = inconclusive; . = not tested or not shown. In the library only some 0.28% were active in any assay of this set; here they are far more common. Unless noted, the call rests on the fitted dose curve; in most records, active means well fitted curve in the direction sought with a large enough effect; inconclusive means small, poorly fitted or top-dose-only effect, or another doubt; inactive means no such curve, though single readings can be large; an effect the other way counts as inactive or inconclusive.

SMILES	PI4K2A inh	Tb PGK inh	USP2a inh	Pin1 inhibitor	Tb PFK inh-1	Tb PFK KinaseGlo	Tb PFK inh-2
CC(=O)c1sc(-c2ccc(Cl)cc2)nc1C	7	-4%	4%	-2%	-4%	.	.
CC(=O)Oc1ccc(N2C(=O)C3C4C=CC(CO)(O4)C3C2=O)cc1 (stereo unspecified)	-7	-5%	-6%	-1%	-14%	.	.
CNC(=O)c1cnn2c(C)cc(C)nc12	.	.	.	0%	.	.	.
CNc1cc2c(cc1S(=O)(=O)Nc1ccc(C)c(C)c1)CCC(=O)N2	.	.	.	0%	.	.	.
N#Cc1nc(Nc2cccc3ccccc23)nc(NC2CCCC2)n1	.	.	.	14%	.	.	.
O=C(C[n+]1ccc(Cc2ccccc2)cc1)Nc1ccc([N+](=O)[O-])cc1Cl	-9	-1%	-1%	1%	-2%	.	.
CCCCNC(=S)NCCCc1cnc[nH]1	.	.	.	0%	.	.	.
Cc1cc(=O)[nH]c(Nc2ccc(N(C)C)cc2)n1	-1	-1%	-2%	2%	-3%	.	.
O=C(NC1CCCC1)c1ccc(CSc2nc3ccncc3n2Cc2cccc(F)c2)cc1	-3	2%	.	-4%	.	.	.
CCC(=O)C(CCN(C)C)(c1ccccc1)c1ccccc1	1	.	.	.	.	.	.
Cc1ccc(Cc2cnc(NC(=O)CN3CCOCC3)s2)cc1Cl	-2	3%	1%	-1%	?	24µM*	30µM*
CCNc1nc(NCC)n2c(SCC(=O)Nc3ccc(CC)cc3)nnc2n1	-3	-5%	3%	1%	21µM*	17µM*	17µM*
CCOC(=O)C(=O)c1csc(NC=O)n1	-1	.	.	.	.	.	.
CS(=O)(=O)N1CC(C(=O)NC2CCCC2)Oc2ccc(Cl)cc21 (stereo unspecified)	0	-2%	1%	-5%	19µM*	9.5µM*	24µM*
c1ccc2c(c1)CCc1ccccc1N2	0	.	.	.	.	.	.
CC(=O)Nc1ccccc1OC1=N[S+](=O)([O-])c2ccccc21	.	.	.	1%	.	.	.
COC(c1ccccc1)(c1ccccc1)[C@H](Oc1nc(C)cc(C)n1)C(=O)O	-1	.	.	.	.	.	.
Cc1ccc(N/C=C(\C2OC(=O)c3ccccc32)[N+](=O)[O-])c(C)c1 (stereo unspecified)	-5	i	0%	.	?	1%	0%
CCc1nnc(NS(=O)(=O)c2ccc(NC(=O)COc3ccc(Cl)c(C)c3)cc2)s1	0	7%	-2%	?	5.4µM*	2.4µM*	7.6µM*
Cc1cc(NS(=O)(=O)c2ccc(NC(=O)COc3ccc(Cl)cc3)cc2)no1	1	7%	-2%	-4%	5.4µM*	1.7µM*	3.8µM*
O=C(NNC(=O)c1ccccc1O)c1cc2ccccc2o1	-6	6%	0%	-1%	?	-29%	?
O=C(CN1CCOCC1)Nc1ncc(Cc2cccc3ccccc23)s1	0	7%	0%	-1%	-10%	.	.
Cc1ccc(Cl)cc1NC(=O)C[n+]1ccc(Cc2ccc([N+](=O)[O-])cc2)cc1	-4	7%	-1%	2%	?	?	?
C[C@H](N)C(=O)N[C@@H](C)C(=O)NC1[C@H]2CN(c3nc4c(cc3F)c(=O)c(C(=O)O)cn4-c3ccc(F)cc3F)C[C@@H]12 (stereo partly specified)	1	.	.	.	.	.	.
Cc1ccc(N(C)S(=O)(=O)c2ccc3c(c2)CCC(=O)N3)cc1C	.	.	.	-9%	.	.	.
O=c1oc2ccccc2c(O)c1[C@H]1c2ccc(O)cc2Oc2c1c(=O)oc1ccccc21	3	-8%	2%	1%	?	-26%	?
O=C1C(SCCO)=C(SCCO)C(=O)c2ccccc21	?	-18%	1%	?	9.5µM*	0.6µM*	?
